Results from PubChem BioAssay (NCATS).
Values joined by “and” are separate entries in the source; they are usually repeats but may differ in a detail not shown here. Equal entries are not always repeated. Inconclusive results are not listed. Unmarked numbers belong to inactive results. The call rests on the fitted dose curve; in most records, active means well fitted activation curve with a large enough effect; inconclusive means small, poorly fitted or top-dose-only effect; inactive means no such curve, though single readings can be large or run the other way.

biological target: Cellular tumor antigen p53 (Homo sapiens) (UniProt P04637); experiment: Primary qHTS for small molecule compounds that upregulate eGFP-tagged delta133p53alpha (in N-terminal) cells. (AID 2060322); conditions: NCI-H358 eGFP-delta133p53alpha fluorescence, 24 h; activation: active compounds read high;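 further: series mostly up to about 56 µM; 0% = DMSO vehicle and 100% = reference activator; nearly all actives have a fitted effect of over 75% in size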
In short: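 NCI-H358 cells pre-induced 24 h with 10 ng/ml doxycycline to express N-terminal eGFP-delta133p53alpha, then dosed 24 h at 37C without doxycycline; fixed, Hoechst-stained, GFP intensity by laser scanning cytometry, normalized to DMSO (0%) and 57.5 uM 5-azacytidine (100%).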

Cellular tumor antigen p53 (Homo sapiens), sequence (P04637 whole entry, looked up): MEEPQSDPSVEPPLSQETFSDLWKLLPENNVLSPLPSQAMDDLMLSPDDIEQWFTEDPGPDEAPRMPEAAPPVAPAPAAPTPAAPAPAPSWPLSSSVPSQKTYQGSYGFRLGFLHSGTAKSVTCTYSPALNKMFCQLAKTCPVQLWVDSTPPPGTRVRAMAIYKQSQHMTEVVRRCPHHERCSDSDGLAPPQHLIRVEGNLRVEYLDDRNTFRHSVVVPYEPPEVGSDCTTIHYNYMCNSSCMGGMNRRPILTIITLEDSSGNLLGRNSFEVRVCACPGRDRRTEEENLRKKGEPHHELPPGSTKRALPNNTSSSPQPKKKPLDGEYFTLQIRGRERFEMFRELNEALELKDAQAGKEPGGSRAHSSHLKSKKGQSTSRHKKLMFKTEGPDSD

Compound | activation
COC(=O)C1=COC(O[C@@H]2O[C@H](CO)[C@@H](O)[C@H](O)[C@H]2O)/C(=C\COC(=O)/C=C/c2ccccc2)C1CC(=O)OCCc1ccc(O)cc1 (some centres undefined) | -0.763%
O=C(OC[C@@]1(O)CO[C@@H](O[C@H]2[C@H](Oc3ccc(O)cc3)O[C@H](CO)[C@@H](O)[C@@H]2O)[C@@H]1O)c1ccc(O)cc1 | -19.1%
COc1cc([C@@H]2Oc3c(OC)cc(CCCO)cc3[C@@H]2CO[C@@H]2O[C@H](CO)[C@@H](O)[C@H](O)[C@H]2O)ccc1O | -9.16%
C[C@@H]1O[C@@H](O[C@H]2[C@H](OC(C#N)c3ccc(O)cc3)O[C@H](CO)[C@@H](O)[C@@H]2O)[C@H](O)[C@H](O)[C@H]1O (some centres undefined) | -19.8%
COc1c(C)c(C(=O)c2ccc(N)c(C(=O)O)c2)n2ccccc12 | 10% and 14.3%
C/C=C1/CC2C(=O)Nc3cc(O)c(OC)cc3C(=O)N2C1 (centres undefined) | -3.57%
COc1cc(/C=C/C(=O)OC(C)(C)C(OC2OC(CO)C(O)C(O)C2O)C(=O)OCc2ccc(OC3OC(CO)C(O)C(O)C3O)cc2)ccc1O (centres undefined) | 13.7%
Cc1c(C)c(NCC(=O)N(C)C2CCN(Cc3ccc(C(N)=O)cc3)CC2)c(C)c(C)c1N | 1.43%
C[C@@H]1O[C@@H](O[C@H]2[C@@H]3C=CO[C@@H](O[C@@H]4O[C@H](CO)[C@@H](O)[C@H](O)[C@H]4O)[C@@H]3[C@@]3(CO)O[C@@H]23)[C@H](O)[C@H](OC(=O)/C=C/c2ccc(O)c(O)c2)[C@H]1O | 2.29%
